Values joined by “and” are separate entries in the source; they are usually repeats but may differ in a detail not shown here. Identical values can stand only once. The whole screen tested about 16,000 compounds, of which about 5,800 (36%) were called active. Not shown: some 23% with an inconclusive outcome. The call rests on the fitted dose curve; in most records, active means well fitted curve in the direction sought with a large enough effect; inconclusive means small, poorly fitted or top-dose-only effect, or effect the other way; inactive means no such curve, though single readings can be large or run the other way. Some of the results follow.
target: Cytochrome P450 2C19 (Homo sapiens) (UniProt P33261); test: Cytochrome panel assay with activity outcomes; conditions: recombinant CYP, pro-luciferin dealkylation, luminescence, p450-cyp2c19; series mostly up to 57.1 µM; activity, negative = inhibition: at the top concentration
Sequence (P33261 whole entry, looked up): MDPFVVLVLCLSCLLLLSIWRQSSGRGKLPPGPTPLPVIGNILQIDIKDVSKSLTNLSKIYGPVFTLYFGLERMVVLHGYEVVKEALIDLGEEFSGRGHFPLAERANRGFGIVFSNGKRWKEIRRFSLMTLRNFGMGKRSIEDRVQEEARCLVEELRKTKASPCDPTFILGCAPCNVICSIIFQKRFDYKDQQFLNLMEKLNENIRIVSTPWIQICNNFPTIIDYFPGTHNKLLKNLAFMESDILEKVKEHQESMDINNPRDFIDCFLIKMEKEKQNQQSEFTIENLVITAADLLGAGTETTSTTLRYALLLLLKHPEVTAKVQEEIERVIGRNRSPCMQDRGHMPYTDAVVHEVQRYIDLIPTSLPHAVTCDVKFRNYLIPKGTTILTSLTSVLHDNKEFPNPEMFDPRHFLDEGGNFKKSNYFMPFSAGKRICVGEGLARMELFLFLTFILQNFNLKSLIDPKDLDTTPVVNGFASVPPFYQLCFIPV
On the % scale 0 is the no-effect control and ±100 the full control effect.

SMILES | activity, negative = inhibition | AC50
Cc1ccccc1C(=O)Oc1ccc(Br)cc1C(=S)N1CCCC1 | – | 2.24 µM (active)
CC1CCCCN1c1nc(-c2ccncc2)nc2ccccc12 (centres undefined) | – | 0.355 µM (active)
CS(=O)(=O)N1CCC2(CC1)CN(C(=O)Nc1cccc(C#N)c1)C2 | -28.2% (inactive) | –
Cc1ccc(-n2ncc(N(C)C)c(Cl)c2=O)cc1 | -22.8% (inactive) | –
CN(C)c1ccc(-c2ccc3ncnc(NC4CC4)c3c2)cc1 | -44.6% (inactive) | –
N[C@H](C(=O)O)c1nn[nH]n1 | 29.8% (inactive) | –
CCOC(=O)c1cnc(-c2ccccc2)nc1Oc1ccccc1 | – | 14.1 µM (active)
Cc1ccc(NS(=O)(=O)c2cc(C(=O)NCc3ccccn3)ccc2Cl)cc1 | – | 5.01 µM (active)
Cc1cccc(CNc2ncncc2-c2ccccc2C)c1 | – | 1 µM (active)
Cc1nc2ncnn2c(C)c1CCC(=O)N1CCN(C(=O)c2ccco2)CC1 | -5.78% (inactive) | –
O=C1C[C@@H](O)[C@@H](O)[C@H]2[C@@H]3C(=O)N(C[C@@H]4CCCO4)C(=O)[C@@H]3CC[C@H]12 | 43.9% [at 11.4 µM] (inactive) and 16.6% [at 11.4 µM] (inactive) | –
COc1ccc(-c2cc(CNC(C)=O)on2)cc1 | -17.8% (inactive) | –
CN(C)C(=O)c1ccc(-c2cncnc2NCc2cccnc2)cc1 | – | 2.51 µM (active)
Cc1ccc(-n2nnnc2C(=Cc2ccc(N(C)C)cc2)c2nnnn2-c2ccc(C)cc2)cc1 | – | 1.26 µM (active)
CC(C)NC(=O)N1CC2(CCN(C(=O)c3ccco3)CC2)C1 | -2.81% (inactive) | –
Cc1ccc([N+](=O)[O-])cc1NC(=S)NC(=O)C(C)(C)C | – | 2 µM (active)
CCCc1nnc(SCC(=O)N2C(C)CCCC2C)n1CCCOC (centres undefined) | – | 28.2 µM (active)
Cc1ccc(-n2c3c(c(=O)[nH]c2=O)C(NS(=O)(=O)c2ccc(C)cc2)(C(F)(F)F)C(=O)N3)cc1 (centres undefined) | -17.4% (inactive) | –
O=C(O)c1ccccc1Nc1cccc(OCc2ccc3ccccc3n2)c1 | – | 5.01 µM (active)
COc1ccc(Nc2ncnc3sc(-c4ccccc4)cc23)cc1 | – | 3.16 µM (active)
CCNc1ncc2nc(-c3ccc(F)cc3)c(=O)n(-c3ccccc3)c2n1 | 14.6% (inactive) | –
C/C(=N\NC(=O)CSCc1ccc(Cl)cc1)c1ccc2c(c1)OCCO2 | – | 1.26 µM (active)
Cn1c(=O)c(-c2ccc(Cl)cc2)nc2cnc(Nc3ccccc3)nc21 | 6.65% (inactive) | –
CN1CCN(c2cc(-c3ccc(N(C)C)cc3)ncn2)CC1 | -4.96% (inactive) | –
NS(=O)(=O)c1cccc2c1c([N+](=O)[O-])cc1nc(O)c(O)nc12 | -26.9% (inactive) | –

SMILES | activity, negative = inhibition | AC50
C[C@@]1(C(NC(=O)c2ccc(-c3ccccc3)cc2)c2ccc(Cl)cc2)C[C@H]1C1CCCCC1 (some centres undefined) | -8.45% (inactive) | –
CCOc1ccc(C2=[N+]([O-])C(C)(C)N(O)C2(C)C)cc1 | 2.26% (inactive) | –
Cc1ccc(S(=O)(=O)ON=C2CCN(S(=O)(=O)c3ccccc3)CC2)cc1 | -29% (inactive) | –
Cc1ccc(C)c(CN2C(=O)C3CCCN3c3ccc(C#N)cc32)c1 (centres undefined) | – | 3.16 µM (active)
CCn1c(SCC(=O)N/N=C/C=C\c2ccccc2[N+](=O)[O-])nnc1-c1ccccc1 | – | 14.1 µM (active)
O=C(CSc1ccccc1C(=O)O)NCc1ccco1 | -3.72% (inactive) | –
CS(=O)(=O)N1CCC[C@@]2(CCN(c3ccccn3)C2)C1 | -1% (inactive) | –
COc1ccc(N(CC(=O)NCc2cccc(OC)c2)S(=O)(=O)c2c(C)noc2C)cc1 | – | 2 µM (active)
CC(=O)N1CCC[C@@]2(CCN(c3ccccc3)C2)C1 | 31.6% (inactive) | –
O=C(Cc1cccs1)N/N=C/C(Br)=C/c1ccccc1 | – | 7.08 µM (active)
CN(C)c1ccc(-c2cc(NCc3ccccc3)ncn2)cc1 | -21.1% (inactive) | –
N#CCCn1cc(/C=N/O)c(-c2ccc(Cl)cc2)n1 | – | 7.94 µM (active)
O=c1c(-c2ccccc2)nc2cnc(N3CCOCC3)nc2n1CCc1ccccc1 | -30.7% (inactive) | –
COc1ccc(C(=O)[C@H](Br)[C@H](Br)C(=O)O)cc1 | -1.07% [at 11.4 µM] (inactive) | –
CC[C@]1(O)C[C@@H]2CN(CCc3c([nH]c4ccccc34)[C@](C(=O)OC)(c3cc4c(cc3OC)N(C)[C@H]3[C@](O)(C(=O)OC)[C@@H](C(=O)OC)[C@@]5(CC)C=CCN6CC[C@@]43[C@@H]65)C2)C1 | -25.1% (inactive) | –
CN(C)C(=O)c1ccc(-c2cc(NCc3ccccc3)ncn2)cc1 | -30.8% (inactive) | –
Cc1ccc(-n2nnnc2SCC(=O)NNC(=O)c2ccco2)c(C)c1 | -28.9% (inactive) | –
CC1(C)CC2(CC(c3cccs3)c3cc(Cl)c(O)cc3O2)NC(=S)N1 (centres undefined) | – | 2.82 µM (active)
CC(C)NC(=O)c1ccc2c(=O)n(Cc3ccco3)c(=S)[nH]c2c1 | -20.7% (inactive) | –
COc1ccc(-c2nc3cnc(N4CCOCC4)nc3n(C[C@H]3CCCO3)c2=O)cc1 | -19.7% (inactive) | –
COc1ccccc1CN1CC[C@@]2(CCCN(C(=O)c3ccco3)C2)C1 | -12.6% (inactive) | –
O=C(CCNC(=O)Cn1ccc2ccccc2c1=O)NCCCN1CCN(c2ccc(F)cc2)CC1 | -10.9% (inactive) | –
COc1cccc(-c2cc(C(F)(F)F)nc(N3CCOCC3)n2)c1 | – | 25.1 µM (active)
CC(C)C[C@H](NC(=O)[C@@H](O)[C@H](N)Cc1ccccc1)C(=O)O | -31.5% (inactive) | –

Reference: PubChem BioAssay AID1851 (National Center for Advancing Translational Sciences (NCATS), 2009)
